BRCT PPI red – disrupts BRCA1 BRCT binding to phosphoprotein, red fluorophore readout; BRCT-phosphopeptide binding, red fluorescence polarization; Potency, µM (top dose mostly 76.9 µM), without a hit: at the highest dose activity change, negative = inhibition, most hits filed as inhibitors; actives 0.03% (n = 75,000); AID 892; note: % is set by controls: 0 for no effect and ±100 for the full control effect
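Fluorescence polarization: 100 nM His-tagged BRCA1 BRCT with 100 nM TAMRA-labelled phospho-BACH1 decapeptide, phosphate buffer pH 7.3 with 150 mM NaCl, DTT, 0.01% Tween 20; 12 min RT. Binding inhibition seen as FP decrease.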
15-hLO-2 inh – inhibitors of human 15-lipoxygenase 2 (ALOX15B); O15296; purified 15hLO-2, xylenol orange hydroperoxide absorbance; Potency, µM (titrated, usually from 57.1 µM), for the others: top-dose activity change, negative = inhibition, usual class: inhibitors; actives 0.56% (n = 110,000); AID 881; note: potency is the fitted concentration of half-maximal effect; % is set by controls: 0 for no effect and ±100 for the full control effect; nearly all actives have a fitted effect of over 60% in size
Target sequence (O15296 whole entry, looked up): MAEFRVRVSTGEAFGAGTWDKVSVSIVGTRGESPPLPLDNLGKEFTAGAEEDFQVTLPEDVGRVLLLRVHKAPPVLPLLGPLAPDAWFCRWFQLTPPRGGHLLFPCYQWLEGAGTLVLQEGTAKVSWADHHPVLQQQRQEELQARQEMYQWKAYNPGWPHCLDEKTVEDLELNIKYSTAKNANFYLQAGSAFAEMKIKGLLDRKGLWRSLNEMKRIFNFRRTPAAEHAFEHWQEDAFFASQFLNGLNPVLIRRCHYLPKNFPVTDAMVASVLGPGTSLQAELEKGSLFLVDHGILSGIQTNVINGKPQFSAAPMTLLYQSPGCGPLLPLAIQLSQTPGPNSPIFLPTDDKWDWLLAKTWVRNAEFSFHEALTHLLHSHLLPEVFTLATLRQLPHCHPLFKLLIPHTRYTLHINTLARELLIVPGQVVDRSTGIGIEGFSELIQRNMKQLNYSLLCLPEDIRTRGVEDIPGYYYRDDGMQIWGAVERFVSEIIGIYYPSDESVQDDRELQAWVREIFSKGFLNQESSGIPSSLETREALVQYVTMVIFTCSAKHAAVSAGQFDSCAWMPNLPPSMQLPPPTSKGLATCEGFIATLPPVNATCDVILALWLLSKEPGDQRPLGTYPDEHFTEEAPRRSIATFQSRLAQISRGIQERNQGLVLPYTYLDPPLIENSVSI
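Screening format was qHTS against 50 nM purified 15hLO-2 in Hepes pH 7.5 with detergent. Activity follows hydroperoxide formation from 45 uM arachidonic acid, measured as 573:405 nm absorbance ratio of the ferric-xylenol orange complex.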
YjeE inh – displaces an ADP probe from E. coli YjeE (TsaE) | P0AF67 | purified YjeE enzyme, qHTS inhibition assay | Potency, µM | actives 0.05% (n = 71,000) | AID 605
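Purified YjeE (10 uM) with BODIPY Texas Red-labeled ADP probe (2 uM); compounds pin-transferred, 15 min at room temperature. Binding inhibition read as decreased fluorescence polarization; ADP titration as control.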
Pol III holo inh – DNA polymerase III holoenzyme inhibition. reconstituted DNA polymerase III holoenzyme replication, biochemical. Potency, µM (top dose mostly 57.1 µM), for inactives: at the highest dose activity change, negative = inhibition. actives 0.25% (n = 71,000); note: potency is the fitted concentration of half-maximal effect; % is set by controls: 0 for no effect and ±100 for the full control effect
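Reconstituted *E. coli* holoenzyme (0.35 nM Pol III, 1 nM beta, 154 nM SSB, 2 nM primase) was preincubated with compound for 15 min at RT. Synthesis on 1.4 nM ssM13Gori ran 35 min, then was stopped with PicoGreen/EDTA and read as dsDNA fluorescence.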
ALOX15 inhib – 15-hLO (ALOX15) enzyme inhibition. AID 887. Potency, µM (titrated, usually from 57.1 µM), for the others: at the highest dose activity change, negative = inhibition, most hits filed as inhibitors. purified 15hLO-1, xylenol orange hydroperoxide absorbance. actives 1.4% (n = 74,000); note: potency is the fitted concentration of half-maximal effect; % is set by controls: 0 for no effect and ±100 for the full control effect; nearly all actives have a fitted effect of over 55% in size
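Purified human 15hLO-1 (40 nM) in 25 mM Hepes pH 7.5, 0.01% Triton X-100, preincubated 15 min RT with compound, then 50 uM arachidonic acid for 6 min. Hydroperoxide read by ferrous/xylenol orange, 30 min; 573/405 nm absorbance ratio gave progress.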
BRCT PPI green – blocks human BRCA1 BRCT binding to phosphopeptide, green readout. P38398. BRCA1 BRCT-phosphopeptide binding, green fluorescence polarization. Potency, µM (highest dose often 76.9 µM), for inactives: top-dose activity change, negative = inhibition, hits mostly inhibitors. actives 0.05% (n = 75,000);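 note: potency is the fitted concentration of half-maximal effect; plate controls were peptide without protein for full effect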
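Compounds were incubated for 12 min at room temperature with a complex of 100 nM fluorescein-tagged pBACH1 decapeptide and 250 nM His-tagged BRCT protein. Buffer was phosphate pH 7.3 with EDTA, DTT and Tween 20. Disruption of binding lowers the polarization signal.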
* = called active by the depositor; i = inactive; ? = inconclusive; / = no result shown; ! = not active in a repeat; [ ] = another dose, or the depositor's remark. Many of the other results were omitted from the sample, so hits are more common in it than they were. Calls come from the whole dose curve; as a rule, active = well fitted curve in the direction sought with a large enough effect; inconclusive = small, poorly fitted or top-dose-only effect, or another doubt; inactive = no such curve, though single readings can be large; an effect the other way counts as inactive or inconclusive.

SMILES	BRCT PPI red	15-hLO-2 inh	YjeE inh	Pol III holo inh	ALOX15 inhib	BRCT PPI green
N[C@@H](Cc1cc(O)c(O)cc1O)C(=O)O	?	33%	i	0.4µM*	?	?
CCCC[N+]1(C)[C@@H]2CC(OC(=O)[C@@H](CO)c3ccccc3)C[C@H]1[C@H]1O[C@H]12 (some centres not stated)	-1%	-9%	i	-4%	-5%	-3%
COc1cc2c(cc1OC)[C@@]13CCN4C=C5CCO[C@H]6CC(=O)N2[C@@H]1[C@@H]6[C@H]5C[C@H]43	0%[15.4 µM]	-3%[11.4 µM]	i	-6%[11.4 µM]	13%[11.4 µM]	0%[15.4 µM]
Cc1nc2cc(C(=O)N3CCC4(CC3)OCCO4)ccc2n1-c1cccc(F)c1	-1%	5%	i	-3%	3%	0%
CC(C)=CCCC1(C)C=Cc2c(O)c3c(c(CC=C(C)C)c2O1)OC12C(=CC4CC1C(C)(C)OC2(C/C=C(/C)C(=O)O)C4=O)C3=O (configuration not stated)	1%	?	/	/	16µM*	-1%[3.08 µM]
C/C=C1\C[C@H](C)[C@](O)(CO)C(=O)OCC2=CCN3CC[C@@H](OC1=O)[C@@H]23	/	/	i	2%	/	/
CC1=NCCc2c1[nH]c1cc(O)ccc21	2%	-9%	i	-4%	-1%[25.6 µM]	32µM*!
Cl.Cl.Cl.Cl.Cl.Cl.N.N.N.N.NNNNN.NNNNN.O.O.[Ru].[Ru].[Ru]	1%	16%	79µM*	?	21%[25.6 µM]	-2%
C[C@@H](Cc1ccc2c(c1)OC(C(=O)O)(C(=O)O)O2)NC[C@H](O)c1cccc(Cl)c1	0%	4%	i	0%	5%	1%
O=C(c1ccc2nc(-c3ccco3)c(-c3ccco3)nc2c1)N1CCC2(CC1)OCCO2	-28%	-1%	i	?	4µM*	-13%
CC1=C(O)C(=O)C=C2C1=CC=C1[C@]2(C)CC[C@@]2(C)C3C[C@](C)(C(=O)O)CC[C@@]3(C)CC[C@@]12C (some centres not stated)	0%	4µM*	/	/	4µM*	-2%[3.08 µM]
CC[C@@H]1CN2CCc3cc(OC)c(OC)cc3[C@H]2C[C@@H]1C[C@@H]1NCCc2cc(OC)c(OC)cc21	1%	30%	i	0%	-5%	-2%
COc1ccc2c(c1)CCC1C2CC[C@]2(C)[C@H](NCCCCCCN3C(=O)C=CC3=O)CC[C@@H]12 (some centres not stated)	2%	-18%	i	-4%	9%	-1%
CN(N=O)c1ccc(O)c(O)c1	6.3µM*	19%	i	0.4µM*	16µM*	10µM*
CC(=O)[C@@H]1CC[C@H]2[C@H]3CC[C@H]4C[C@@H](O)CC[C@]4(C)[C@@H]3CC[C@]12C	1%	-11%	i	19%	-8%	-2%
COC(=O)[C@]1(C)CC[C@@]2(C)CC[C@@]3(C)C4=CCc5c(cc(O)c(O)c5C)[C@]4(C)CC[C@@]3(C)C2C1 (some centres not stated)	-4%	1%	/	/	-27%	-3%
CCCCCCn1c(N)c(C(=O)NCCN2CCOCC2)c2nc3ccccc3nc21	-4%	3%[2.29 µM]	i	-6%	16µM*	2%
CO[C@@H]([CH2][Hg])CN1C(=O)c2ccccc2S1(=O)=O.Cn1c(=O)c2nc[nH]c2n(C)c1=O	2%[15.4 µM]	?	i	-17%[11.4 µM]	?	0%[15.4 µM]
CCCCCCCCC(=O)NCc1ccc(O)c(OC)c1	2%	-7%	i	-6%	25µM*!	-2%
CN(C)[C@@H]1C(=O)C(C(N)=O)=C(O)[C@]2(O)C(=O)C3=C(O)c4c(O)cccc4[C@](C)(O)[C@H]3C[C@@H]12	?	39%[11.4 µM]	i	3.2µM*	?	?
CN1CCC[C@@H]1c1cccnc1.O=C(O)c1ccccc1O.O=C([OH2+])c1ccccc1O.O=C([OH2+])c1ccccc1O.[Mn]	-1%[15.4 µM]	-1%[11.4 µM]	i	-6%[11.4 µM]	-2%[11.4 µM]	-1%[15.4 µM]
CC[n+]1c(-c2ccccc2)c2cc(N)ccc2c2ccc(N)cc21	?	-11%[0.0915 µM]	79µM*	2µM*	10µM*!	?
O=C1C=CC(=O)c2c(O)cccc21	?	3.2µM*	/	/	2µM*	-7%[3.08 µM]
CC(C)C[C@H](NP(=O)(O)O[C@@H]1O[C@@H](C)[C@@H](O)[C@@H](O)[C@H]1O)C(=O)N[C@@H](Cc1c[nH]c2ccccc12)C(=O)O	1%	5%	i	-8%	8%	-3%
NC(=O)OCCSc1nnc(-c2cccc(C(N)=S)c2)o1	0%	/	i	-3%	6%	0%
SMILES	BRCT PPI red	15-hLO-2 inh	YjeE inh	Pol III holo inh	ALOX15 inhib	BRCT PPI green
O=C(OCC#CCSc1nnc(-c2ccccc2)o1)c1ccco1	-2%	-5%	i	-5%	25µM*	0%
N[C@]1(C(=O)O)CC[C@@H](C(=O)O)C1	/	/	i	-1%	/	/
NC(=O)CN1C[C@@H](O)CC1=O	-2%	7%	i	-10%	7%	-3%
CC(C)=CCCC1(C)C=Cc2c(O)c3c(c(CC=C(C)C)c2O1)OC12C(=CC4CC1C(C)(C)OC2(C/C=C(/C)C(=O)O)C4O)C3=O (configuration not stated)	-3%	-10%	/	/	20µM*	-3%
NCCc1cc(O)c(O)cc1O	-16%	-10%	/	/	?	6%[3.08 µM]
N#CC(C#N)=Cc1cc(O)c(O)c(O)c1	-1%	?	i	-11%	7.9µM*	-2%
O=C(O)[C@H]1CCN1	1%	5%	i	3%	9%	-1%
Cc1ccc(NC(=[OH+])c2cc3ccccc3cc2O)c(C)c1.Cc1ccc(NC(=[OH+])c2cc3ccccc3cc2O)c(C)c1.[Ni]	-6%[15.4 µM]	5%[11.4 µM]	i	-13%[11.4 µM]	4µM*	0%[15.4 µM]
O=C(O)CN1CCN(CC(=O)O)CC(=O)[O][Hg][O]C(=O)C1	-4%[15.4 µM]	0.32µM*	i	-8%[11.4 µM]	0.16µM*	0%[15.4 µM]
